Experimental data taken from PubChem BioAssay.
Activity calls are given as the source filed them. How the calls were made is not given here.

system: Aerobactin synthetase IucA (Klebsiella pneumoniae, hypervirulent); test: IucA enzyme inhibition, biochemical, LOPAC library, absorbance readout (AID 1346212); conditions: IucA enzyme assay, absorbance (OD) readout; hits give low values;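 tested at 8 µM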;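 further: 100% = no compound wells and 0% = no enzyme wells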

| SMILES | remaining activity |
| --- | --- |
| OC[C@H]1NC[C@@H](O)[C@@H]1O | 102% (inactive) |
| O=C(O)[C@@H]1C[C@@H](C(=O)O)N1 | 115% (inactive) |
| CN(C)CCCCSC(=N)N | 84.5% (inactive) |
| COC(=O)C(N)Cc1ccc(Cl)cc1 (centres undefined) | 91.4% (inactive) |
| Nc1nc2ccc(Cl)cc2c2nc(-c3ccco3)nn12 | 104% (inactive) |
| CC(C)(C)NC(=O)[C@H]1CC[C@H]2[C@@H]3CC[C@H]4NC(=O)C=C[C@]4(C)[C@H]3CC[C@]12C | 119% (inactive) |
| O=C(O)/C(=C/c1c(C(=O)O)[nH]c2cc(Cl)cc(Cl)c12)c1ccccc1 | 117% (inactive) |
| CC(=O)O[C@H]1C(=O)[C@@]2(C)[C@H]([C@H](OC(=O)c3ccccc3)[C@]3(O)C[C@H](OC(=O)[C@H](O)[C@@H](NC(=O)c4ccccc4)c4ccccc4)C(C)=C1C3(C)C)[C@]1(OC(C)=O)CO[C@@H]1C[C@@H]2O | 94.8% (inactive) |
| N#C/C(=C\c1ccc(O)c(O)c1)C(=O)Nc1ccccc1 | 103% (inactive) |
| CCCOC(=O)c1c(-c2ccccc2)nc(CC)c(C(=O)SCC)c1CCC | 106% (inactive) |
| O=C(CCCN1CCC(O)(c2cccc(C(F)(F)F)c2)CC1)c1ccc(F)cc1 | 101% (inactive) |
| COc1cc(/C=C(\C#N)C(=O)c2ccc(O)c(O)c2)cc(I)c1O | 85.4% (inactive) |
| CN(C)c1ccc(/C=C2\C(=O)Nc3ccccc32)cc1 | 95.7% (inactive) |
| CC1=C(C(=O)O)N2C(=O)[C@@H](NC(=O)[C@H](N)C3=CCC=CC3)[C@H]2SC1 | 113% (inactive) |
